# Reference: the supplement of paper PMC11732987, “Enantioselective OTUD7B fragment discovery through chemoproteomics screening and high-throughput optimisation” (Communications Chemistry, 2025)
# A number with no mark means an inactive call.
# Tests used:
# Assay in all cases: log2 ratio of Biotin-Ahx-Ub-VS probe labelling (fragment/DMSO); higher = less target engagement (more negative = stronger competition), active = hit call of the paper (q ≤ 0.05, log2 ratio ≤ -1)
# Settings in all cases: compound concentration: 200 uM; treatment time: 3 h
# [1] = target: T1, ALG13 (UniProt Q9NP73)
# T1 sequence (whole entry): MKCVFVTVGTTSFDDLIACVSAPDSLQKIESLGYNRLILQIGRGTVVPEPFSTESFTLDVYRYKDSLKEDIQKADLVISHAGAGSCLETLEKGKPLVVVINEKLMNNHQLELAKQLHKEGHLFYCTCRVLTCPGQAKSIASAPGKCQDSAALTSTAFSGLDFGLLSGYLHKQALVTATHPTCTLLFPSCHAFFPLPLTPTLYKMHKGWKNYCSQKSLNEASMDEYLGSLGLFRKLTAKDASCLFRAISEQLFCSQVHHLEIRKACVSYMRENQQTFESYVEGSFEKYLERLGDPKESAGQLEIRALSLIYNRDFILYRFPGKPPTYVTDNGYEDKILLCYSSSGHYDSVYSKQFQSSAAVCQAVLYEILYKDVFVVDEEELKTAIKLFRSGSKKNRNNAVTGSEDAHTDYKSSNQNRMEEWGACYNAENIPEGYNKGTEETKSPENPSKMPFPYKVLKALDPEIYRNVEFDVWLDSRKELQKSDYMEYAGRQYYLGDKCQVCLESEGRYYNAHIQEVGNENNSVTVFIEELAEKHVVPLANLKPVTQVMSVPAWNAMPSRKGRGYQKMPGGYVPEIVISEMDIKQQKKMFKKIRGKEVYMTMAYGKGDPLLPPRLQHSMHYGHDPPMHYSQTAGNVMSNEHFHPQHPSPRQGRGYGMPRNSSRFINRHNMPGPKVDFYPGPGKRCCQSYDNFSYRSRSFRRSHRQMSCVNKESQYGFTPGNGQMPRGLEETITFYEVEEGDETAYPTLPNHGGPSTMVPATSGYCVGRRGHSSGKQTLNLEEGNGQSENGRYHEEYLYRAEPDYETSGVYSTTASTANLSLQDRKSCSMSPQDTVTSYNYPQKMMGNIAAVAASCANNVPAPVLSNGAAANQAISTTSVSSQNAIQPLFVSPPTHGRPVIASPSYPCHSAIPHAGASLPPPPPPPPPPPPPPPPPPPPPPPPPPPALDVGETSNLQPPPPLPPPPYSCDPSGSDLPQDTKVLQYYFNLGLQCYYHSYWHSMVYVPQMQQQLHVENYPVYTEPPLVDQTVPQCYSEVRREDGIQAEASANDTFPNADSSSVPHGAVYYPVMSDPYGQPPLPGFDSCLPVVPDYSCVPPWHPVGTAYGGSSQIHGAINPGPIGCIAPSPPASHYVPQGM
# Summary of the method: (§1)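 Triplicate samples of HEK293T lysate, 495 µg each, received fragment at 200 µM or vehicle for 3 h, followed by Biotin-Ahx-Ub-VS (0.5 µM final) for 1 h. After NeutrAvidin enrichment of labelled DUBs and LysC/trypsin digestion, peptides were run by diaPASEF LC-MS/MS. The values are average log2 fragment/vehicle ratios from global-median-normalised Spectronaut label-free quantities, tested by unpaired t-test on proteins having ≥2 unique peptides.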
# [2] = target: ATXN3 (UniProt P54252)
# Sequence of ATXN3 (P54252 whole entry): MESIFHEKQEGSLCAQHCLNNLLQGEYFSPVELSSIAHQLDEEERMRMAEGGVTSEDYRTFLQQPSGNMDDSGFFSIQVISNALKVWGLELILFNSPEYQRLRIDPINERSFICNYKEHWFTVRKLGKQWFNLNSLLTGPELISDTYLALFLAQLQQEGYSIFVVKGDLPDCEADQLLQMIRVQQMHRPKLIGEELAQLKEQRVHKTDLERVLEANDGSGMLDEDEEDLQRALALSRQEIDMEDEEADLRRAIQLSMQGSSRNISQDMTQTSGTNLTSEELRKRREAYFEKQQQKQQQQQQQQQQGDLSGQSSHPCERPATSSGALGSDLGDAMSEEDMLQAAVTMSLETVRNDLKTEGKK
# Summary of the method: as §1
# [3] = target: T2, BAP1 (UniProt Q92560)
# T2 sequence (whole entry): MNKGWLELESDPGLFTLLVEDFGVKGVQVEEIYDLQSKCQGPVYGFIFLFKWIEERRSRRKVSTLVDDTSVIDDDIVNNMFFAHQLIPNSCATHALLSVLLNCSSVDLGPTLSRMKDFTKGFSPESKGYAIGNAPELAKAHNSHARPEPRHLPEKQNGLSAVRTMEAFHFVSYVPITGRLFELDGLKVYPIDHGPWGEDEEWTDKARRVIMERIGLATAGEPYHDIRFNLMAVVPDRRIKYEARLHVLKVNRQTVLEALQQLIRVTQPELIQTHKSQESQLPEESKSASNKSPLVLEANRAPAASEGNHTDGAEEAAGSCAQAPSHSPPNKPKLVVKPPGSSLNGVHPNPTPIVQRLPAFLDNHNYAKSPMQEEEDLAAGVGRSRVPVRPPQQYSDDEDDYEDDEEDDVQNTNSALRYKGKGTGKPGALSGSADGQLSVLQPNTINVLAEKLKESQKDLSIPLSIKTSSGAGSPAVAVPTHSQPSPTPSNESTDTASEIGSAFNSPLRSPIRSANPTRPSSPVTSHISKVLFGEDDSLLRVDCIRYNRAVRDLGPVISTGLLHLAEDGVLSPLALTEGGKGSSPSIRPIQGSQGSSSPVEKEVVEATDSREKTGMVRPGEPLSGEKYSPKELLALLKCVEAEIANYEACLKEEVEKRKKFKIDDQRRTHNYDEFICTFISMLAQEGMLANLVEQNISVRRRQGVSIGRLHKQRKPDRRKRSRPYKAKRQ
# Summary of the method: as §1
# [4] = target: EIF3F (UniProt O00303)
# Sequence of EIF3F (O00303 whole entry): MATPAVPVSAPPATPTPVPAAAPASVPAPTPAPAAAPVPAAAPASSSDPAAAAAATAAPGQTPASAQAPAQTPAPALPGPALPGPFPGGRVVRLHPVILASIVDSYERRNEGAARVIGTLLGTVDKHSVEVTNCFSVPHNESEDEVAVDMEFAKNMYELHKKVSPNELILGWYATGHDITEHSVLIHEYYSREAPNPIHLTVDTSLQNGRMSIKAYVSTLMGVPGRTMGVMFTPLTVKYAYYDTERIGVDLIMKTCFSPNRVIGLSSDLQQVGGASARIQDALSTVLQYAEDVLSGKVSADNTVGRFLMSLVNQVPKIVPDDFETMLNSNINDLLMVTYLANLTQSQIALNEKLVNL
# Summary of the method: as §1
# [5] = target: EIF3H (UniProt O15372)
# Sequence of EIF3H (O15372 whole entry): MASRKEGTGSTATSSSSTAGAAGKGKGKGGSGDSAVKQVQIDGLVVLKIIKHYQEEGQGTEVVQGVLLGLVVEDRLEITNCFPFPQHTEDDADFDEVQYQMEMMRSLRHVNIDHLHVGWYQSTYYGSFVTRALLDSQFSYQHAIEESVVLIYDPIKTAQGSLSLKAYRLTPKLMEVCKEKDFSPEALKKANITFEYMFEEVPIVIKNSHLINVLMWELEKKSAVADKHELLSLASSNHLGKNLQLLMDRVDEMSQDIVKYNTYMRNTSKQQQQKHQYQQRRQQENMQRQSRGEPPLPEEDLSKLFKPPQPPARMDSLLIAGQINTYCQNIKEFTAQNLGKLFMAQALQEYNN
# Summary of the method: as §1
# [6] = target: T3, FAM105A (UniProt Q9NUU6)
# T3 sequence (whole entry): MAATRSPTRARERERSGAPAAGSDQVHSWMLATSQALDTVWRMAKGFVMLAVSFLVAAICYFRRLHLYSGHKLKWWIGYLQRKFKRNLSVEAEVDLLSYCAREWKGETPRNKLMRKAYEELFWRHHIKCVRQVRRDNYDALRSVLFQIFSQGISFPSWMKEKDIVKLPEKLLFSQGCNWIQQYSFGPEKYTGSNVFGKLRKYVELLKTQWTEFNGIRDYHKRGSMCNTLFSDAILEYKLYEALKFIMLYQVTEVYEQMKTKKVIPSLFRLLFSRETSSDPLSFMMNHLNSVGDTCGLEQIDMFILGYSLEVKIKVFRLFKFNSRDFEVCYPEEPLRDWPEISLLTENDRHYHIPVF
# Summary of the method: as §1
# [7] = target: OTUB1 (UniProt Q96FW1)
# Sequence of OTUB1 (Q96FW1 whole entry): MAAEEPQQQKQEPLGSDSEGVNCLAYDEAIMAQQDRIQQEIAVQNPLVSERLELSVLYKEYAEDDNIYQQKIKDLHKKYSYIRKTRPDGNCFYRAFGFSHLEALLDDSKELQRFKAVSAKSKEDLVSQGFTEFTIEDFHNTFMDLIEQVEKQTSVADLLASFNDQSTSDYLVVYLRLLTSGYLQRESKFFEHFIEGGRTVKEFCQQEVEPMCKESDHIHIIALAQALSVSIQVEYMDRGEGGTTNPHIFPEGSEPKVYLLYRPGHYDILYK
# Summary of the method: as §1
# [8] = target: T4, OTUD4 (UniProt Q01804)
# T4 sequence (whole entry): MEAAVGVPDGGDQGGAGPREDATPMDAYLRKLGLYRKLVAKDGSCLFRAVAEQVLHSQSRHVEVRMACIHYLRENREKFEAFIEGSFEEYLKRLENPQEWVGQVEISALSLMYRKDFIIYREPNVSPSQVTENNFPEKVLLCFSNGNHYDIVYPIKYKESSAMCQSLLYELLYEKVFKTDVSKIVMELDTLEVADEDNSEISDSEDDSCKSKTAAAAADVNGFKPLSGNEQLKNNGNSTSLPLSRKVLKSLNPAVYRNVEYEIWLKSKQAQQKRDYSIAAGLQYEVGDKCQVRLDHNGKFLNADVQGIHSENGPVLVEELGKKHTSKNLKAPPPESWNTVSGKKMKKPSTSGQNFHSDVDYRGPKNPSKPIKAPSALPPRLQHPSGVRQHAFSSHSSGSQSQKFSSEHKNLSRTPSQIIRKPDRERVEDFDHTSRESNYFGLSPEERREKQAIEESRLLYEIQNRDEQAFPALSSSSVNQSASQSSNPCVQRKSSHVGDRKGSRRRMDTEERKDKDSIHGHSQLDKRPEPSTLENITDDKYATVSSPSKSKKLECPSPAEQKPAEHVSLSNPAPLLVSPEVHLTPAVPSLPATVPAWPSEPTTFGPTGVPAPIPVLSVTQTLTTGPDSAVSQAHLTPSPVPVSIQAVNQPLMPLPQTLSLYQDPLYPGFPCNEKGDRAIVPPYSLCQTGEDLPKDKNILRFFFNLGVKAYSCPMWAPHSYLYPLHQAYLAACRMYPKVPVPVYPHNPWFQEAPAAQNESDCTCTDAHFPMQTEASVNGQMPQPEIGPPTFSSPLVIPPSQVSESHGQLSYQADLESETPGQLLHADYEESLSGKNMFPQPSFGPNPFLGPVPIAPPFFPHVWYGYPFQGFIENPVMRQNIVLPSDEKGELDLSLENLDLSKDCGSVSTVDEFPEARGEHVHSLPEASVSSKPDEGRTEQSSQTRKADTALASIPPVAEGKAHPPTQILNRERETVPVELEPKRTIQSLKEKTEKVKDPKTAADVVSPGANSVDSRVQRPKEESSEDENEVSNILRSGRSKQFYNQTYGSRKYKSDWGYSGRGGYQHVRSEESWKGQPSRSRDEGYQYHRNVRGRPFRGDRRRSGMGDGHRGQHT
# Summary of the method: as §1
# [9] = target: T5, OTUD5 (UniProt Q96G74)
# T5 sequence (whole entry): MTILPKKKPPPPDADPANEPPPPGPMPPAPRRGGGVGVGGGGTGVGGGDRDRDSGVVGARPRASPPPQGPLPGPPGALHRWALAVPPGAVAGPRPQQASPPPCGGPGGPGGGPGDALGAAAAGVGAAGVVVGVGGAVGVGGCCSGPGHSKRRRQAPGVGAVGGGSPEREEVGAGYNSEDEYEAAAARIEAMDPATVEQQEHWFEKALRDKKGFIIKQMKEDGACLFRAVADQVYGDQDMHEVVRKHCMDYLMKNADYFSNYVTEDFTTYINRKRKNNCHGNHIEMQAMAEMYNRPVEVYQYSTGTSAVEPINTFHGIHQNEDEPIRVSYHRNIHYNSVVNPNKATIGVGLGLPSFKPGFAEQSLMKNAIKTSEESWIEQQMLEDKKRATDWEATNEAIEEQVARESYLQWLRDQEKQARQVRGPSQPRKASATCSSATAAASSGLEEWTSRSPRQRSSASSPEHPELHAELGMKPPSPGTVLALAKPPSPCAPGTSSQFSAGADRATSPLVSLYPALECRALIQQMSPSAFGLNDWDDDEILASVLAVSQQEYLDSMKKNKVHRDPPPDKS
# Summary of the method: as §1
Compound,log2 ratio of Biotin-Ahx-Ub-VS probe labelling [1],log2 ratio of Biotin-Ahx-Ub-VS probe labelling [2],log2 ratio of Biotin-Ahx-Ub-VS probe labelling [3],log2 ratio of Biotin-Ahx-Ub-VS probe labelling [4],log2 ratio of Biotin-Ahx-Ub-VS probe labelling [5],log2 ratio of Biotin-Ahx-Ub-VS probe labelling [6],log2 ratio of Biotin-Ahx-Ub-VS probe labelling [7],log2 ratio of Biotin-Ahx-Ub-VS probe labelling [8],log2 ratio of Biotin-Ahx-Ub-VS probe labelling [9]
NC(=O)C(Cc1ccccc1)NC(=O)CCl (stereo not drawn),0.0325,-0.279,-2.01 (active),0.127,-0.254,-0.0569,0.128,-0.451,-0.216
O=C(CCl)NCCC1=CCCCC1,0.121,-0.135,-0.56,-0.0695,0.0525,-0.125,0.147,-0.135,-0.0425
Cl.O=C(CCl)N1CCN(Cc2ccccc2)CC1,0.239,-0.805,-0.734,-0.615,0.134,-0.0745,-0.185,-0.316,-0.551
Cl.O=C(CCl)N1CCC(n2nc3ccccc3n2)CC1,-0.254,-1.1 (active),-2.08 (active),-0.315,-0.151,0.315,-0.67,-0.134,-0.494
O=C(CCl)NC1(c2ccc3c(c2)OCCO3)CCCC1,-0.035,-0.252,-1.89 (active),-0.19,-0.051,0.0394,-0.359,-1.1 (active),-0.293
O=C(CCl)N1CCOC(c2cccc(F)c2)C1 (stereo not drawn),-0.261,-2.59 (active),-1.09 (active),-0.0524,0.265,-0.167,-0.175,-0.803,-0.491
CCc1c[nH]c(CNC(=O)CCl)n1.Cl,0.0285,-0.421,-0.464,-1.13,0.281,0.0309,-0.461,-0.214,-0.482
